Experimental data published in paper PMC7862700, “An all-to-all approach to the identification of sequence-specific readers for epigenetic DNA modifications on cytosine”.

Assays:
Assay in all cases: DAPPL (digital affinity profiling via proximity ligation, sequencing); 10 mM Tris-HCl pH 7.5, 50 mM NaCl, 1 mM DTT, 4% glycerol, room temperature, 30 min; GST-TFs on glutathione beads, 16-mer random dsDNA library, 0.1% formaldehyde crosslink after washing; high values mean tight binding
[1] = biological target: T1, FLI1 (Homo sapiens, UniProt Q01543 1-452); conditions: protein: recombinant; tags: N-terminal GST; dsDNA, one strand shown
T1 sequence: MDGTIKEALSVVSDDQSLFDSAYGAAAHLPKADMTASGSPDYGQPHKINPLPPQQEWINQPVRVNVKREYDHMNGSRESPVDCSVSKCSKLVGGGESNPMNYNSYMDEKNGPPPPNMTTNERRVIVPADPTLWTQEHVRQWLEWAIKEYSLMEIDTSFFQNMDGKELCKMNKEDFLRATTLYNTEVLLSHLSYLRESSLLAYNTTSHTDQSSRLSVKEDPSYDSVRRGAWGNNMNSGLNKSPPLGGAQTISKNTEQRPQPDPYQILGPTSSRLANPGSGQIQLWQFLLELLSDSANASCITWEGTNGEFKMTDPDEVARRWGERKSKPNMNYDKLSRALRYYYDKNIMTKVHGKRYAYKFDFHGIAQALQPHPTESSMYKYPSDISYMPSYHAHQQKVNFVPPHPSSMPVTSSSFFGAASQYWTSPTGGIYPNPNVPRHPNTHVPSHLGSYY
In short: (§1)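 The binding signal reported is, for every hexamer, its read frequency for a factor over its read frequency for the tag-only sample. Reads came from pools of yeast-expressed, GST-fused human transcription factors on glutathione beads, barcoded with DNA and mixed with that sample, which were incubated with 200 nmole of a random double-stranded 16-mer DNA library in Tris/NaCl/DTT/glycerol buffer at room temperature for 30 min. After washing, the pools were crosslinked with 0.1% formaldehyde, proximity-ligated with BsaI/T4 ligase for 1 h at 37 °C, PCR-amplified and sequenced on an Illumina NextSeq500.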

[2] = biological target: T2, ELK1 (Homo sapiens, UniProt P19419 1-428); conditions: protein: recombinant; tags: N-terminal GST; dsDNA, one strand shown
T2 sequence: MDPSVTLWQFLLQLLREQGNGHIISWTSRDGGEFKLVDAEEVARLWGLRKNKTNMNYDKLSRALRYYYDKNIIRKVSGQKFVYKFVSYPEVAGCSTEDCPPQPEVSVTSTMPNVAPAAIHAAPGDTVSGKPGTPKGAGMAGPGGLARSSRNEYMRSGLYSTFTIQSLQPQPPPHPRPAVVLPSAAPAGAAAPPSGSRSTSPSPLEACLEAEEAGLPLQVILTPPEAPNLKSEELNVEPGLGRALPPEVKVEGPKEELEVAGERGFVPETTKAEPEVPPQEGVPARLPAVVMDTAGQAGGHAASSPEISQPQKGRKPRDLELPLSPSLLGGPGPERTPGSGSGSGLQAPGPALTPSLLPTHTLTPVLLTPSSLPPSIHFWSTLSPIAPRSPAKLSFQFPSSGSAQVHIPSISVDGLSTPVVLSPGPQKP
In short: as §1

[3] = biological target: T3, GABPA (Homo sapiens, UniProt Q06546 1-454); conditions: protein: recombinant; tags: N-terminal GST; dsDNA, one strand shown
T3 sequence: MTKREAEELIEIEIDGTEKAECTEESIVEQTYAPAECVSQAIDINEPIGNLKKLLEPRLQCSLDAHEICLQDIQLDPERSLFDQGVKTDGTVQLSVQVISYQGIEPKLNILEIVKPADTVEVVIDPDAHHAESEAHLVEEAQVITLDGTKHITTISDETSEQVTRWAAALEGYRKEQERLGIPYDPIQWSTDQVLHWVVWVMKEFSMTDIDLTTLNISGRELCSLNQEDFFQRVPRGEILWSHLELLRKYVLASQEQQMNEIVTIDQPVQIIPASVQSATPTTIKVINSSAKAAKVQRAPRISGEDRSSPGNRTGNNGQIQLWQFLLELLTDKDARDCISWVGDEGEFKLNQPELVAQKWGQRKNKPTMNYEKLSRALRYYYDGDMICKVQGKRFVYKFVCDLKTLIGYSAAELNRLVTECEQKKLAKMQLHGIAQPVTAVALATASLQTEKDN
In short: as §1

[4] = biological target: T4, ERG (Homo sapiens, UniProt P11308 1-479); conditions: protein: recombinant; tags: N-terminal GST; dsDNA, one strand shown
T4 sequence: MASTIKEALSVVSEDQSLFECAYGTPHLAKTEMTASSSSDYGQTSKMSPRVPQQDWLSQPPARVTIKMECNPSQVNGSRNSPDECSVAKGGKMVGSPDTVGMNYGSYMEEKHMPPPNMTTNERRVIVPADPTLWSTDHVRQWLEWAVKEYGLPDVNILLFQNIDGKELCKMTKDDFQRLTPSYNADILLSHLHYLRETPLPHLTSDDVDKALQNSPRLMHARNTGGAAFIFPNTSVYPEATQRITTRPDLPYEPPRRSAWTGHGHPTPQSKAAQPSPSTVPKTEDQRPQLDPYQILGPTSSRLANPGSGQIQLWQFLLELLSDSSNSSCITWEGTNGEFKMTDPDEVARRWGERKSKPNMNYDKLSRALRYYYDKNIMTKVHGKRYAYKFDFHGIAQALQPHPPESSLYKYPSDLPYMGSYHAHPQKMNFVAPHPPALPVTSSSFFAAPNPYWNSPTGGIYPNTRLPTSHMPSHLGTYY
In short: as §1

[5] = biological target: ELF1 (Homo sapiens, UniProt P32519 1-619); conditions: protein: recombinant; tags: N-terminal GST; dsDNA, one strand shown
Chain of ELF1 (P32519 whole entry): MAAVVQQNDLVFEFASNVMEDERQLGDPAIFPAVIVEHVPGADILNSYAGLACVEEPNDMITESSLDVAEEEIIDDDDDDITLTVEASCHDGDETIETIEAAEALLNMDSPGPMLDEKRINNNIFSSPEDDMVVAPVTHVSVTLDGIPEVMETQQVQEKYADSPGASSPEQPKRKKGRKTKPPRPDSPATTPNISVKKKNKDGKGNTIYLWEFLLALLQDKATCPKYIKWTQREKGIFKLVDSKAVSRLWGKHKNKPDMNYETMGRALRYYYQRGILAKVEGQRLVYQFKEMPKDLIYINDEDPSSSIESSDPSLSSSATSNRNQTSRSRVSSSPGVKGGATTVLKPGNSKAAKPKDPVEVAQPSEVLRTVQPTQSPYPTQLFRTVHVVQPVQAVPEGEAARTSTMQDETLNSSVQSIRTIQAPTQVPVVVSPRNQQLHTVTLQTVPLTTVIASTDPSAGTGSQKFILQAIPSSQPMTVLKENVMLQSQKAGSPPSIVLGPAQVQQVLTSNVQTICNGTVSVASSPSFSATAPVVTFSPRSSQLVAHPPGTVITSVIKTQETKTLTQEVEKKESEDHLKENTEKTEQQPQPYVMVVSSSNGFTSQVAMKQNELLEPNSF
In short: as §1

[6] = biological target: T5, EHF (Homo sapiens, UniProt Q9NZC4 1-300); conditions: protein: recombinant; tags: N-terminal GST; dsDNA, one strand shown
T5 sequence: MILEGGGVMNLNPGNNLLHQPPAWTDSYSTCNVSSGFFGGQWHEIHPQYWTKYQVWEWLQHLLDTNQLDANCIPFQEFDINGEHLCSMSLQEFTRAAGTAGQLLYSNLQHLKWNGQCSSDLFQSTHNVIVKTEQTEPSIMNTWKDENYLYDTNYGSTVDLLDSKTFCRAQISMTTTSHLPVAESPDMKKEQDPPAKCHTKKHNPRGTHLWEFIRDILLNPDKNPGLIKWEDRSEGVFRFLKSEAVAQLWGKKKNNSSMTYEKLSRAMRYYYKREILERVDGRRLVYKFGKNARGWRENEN
In short: as §1

[7] = biological target: SPI1 (Homo sapiens, UniProt P17947 1-270); conditions: protein: recombinant; tags: N-terminal GST; dsDNA, one strand shown
In short: as §1

[8] = biological target: SPIB (Homo sapiens, UniProt Q01892 1-262); conditions: protein: recombinant; tags: N-terminal GST; dsDNA, one strand shown
Chain of SPIB (Q01892 whole entry): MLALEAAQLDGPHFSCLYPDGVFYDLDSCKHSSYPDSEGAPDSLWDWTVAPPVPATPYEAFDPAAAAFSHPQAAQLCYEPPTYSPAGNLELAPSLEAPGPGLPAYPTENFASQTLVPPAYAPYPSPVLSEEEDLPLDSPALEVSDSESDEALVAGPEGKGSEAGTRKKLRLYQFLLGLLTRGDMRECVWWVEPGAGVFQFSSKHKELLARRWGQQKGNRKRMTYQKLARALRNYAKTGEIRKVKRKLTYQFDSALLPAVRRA
In short: as §1

[9] = biological target: T6, ELK3 (Homo sapiens, UniProt P41970 1-407); conditions: protein: recombinant; tags: N-terminal GST; dsDNA, one strand shown
T6 sequence: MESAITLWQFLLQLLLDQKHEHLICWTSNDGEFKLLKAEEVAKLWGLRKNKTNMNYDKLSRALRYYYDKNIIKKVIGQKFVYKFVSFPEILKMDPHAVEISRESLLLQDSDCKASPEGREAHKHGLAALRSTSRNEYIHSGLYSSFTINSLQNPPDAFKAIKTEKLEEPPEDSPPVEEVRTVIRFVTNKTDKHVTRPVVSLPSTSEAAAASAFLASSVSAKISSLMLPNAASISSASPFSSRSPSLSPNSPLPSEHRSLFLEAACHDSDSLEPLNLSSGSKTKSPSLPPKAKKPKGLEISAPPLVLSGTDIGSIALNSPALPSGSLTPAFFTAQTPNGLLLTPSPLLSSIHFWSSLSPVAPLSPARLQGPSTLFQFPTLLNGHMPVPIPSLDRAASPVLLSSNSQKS
In short: as §1

[10] = biological target: T7, FEV (Homo sapiens, UniProt Q99581 1-238); conditions: protein: recombinant; tags: N-terminal GST; dsDNA, one strand shown
T7 sequence: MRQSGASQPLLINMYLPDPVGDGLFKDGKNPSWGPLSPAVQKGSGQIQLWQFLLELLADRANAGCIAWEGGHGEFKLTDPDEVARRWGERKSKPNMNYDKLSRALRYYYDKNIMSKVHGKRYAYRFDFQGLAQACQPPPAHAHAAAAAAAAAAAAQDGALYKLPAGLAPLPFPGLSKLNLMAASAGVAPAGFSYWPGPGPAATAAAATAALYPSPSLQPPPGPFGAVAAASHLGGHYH
In short: as §1

[11] = biological target: ETV5 (Homo sapiens, UniProt P41161 1-510); conditions: protein: recombinant; tags: N-terminal GST; dsDNA, one strand shown
Chain of ETV5 (P41161 whole entry): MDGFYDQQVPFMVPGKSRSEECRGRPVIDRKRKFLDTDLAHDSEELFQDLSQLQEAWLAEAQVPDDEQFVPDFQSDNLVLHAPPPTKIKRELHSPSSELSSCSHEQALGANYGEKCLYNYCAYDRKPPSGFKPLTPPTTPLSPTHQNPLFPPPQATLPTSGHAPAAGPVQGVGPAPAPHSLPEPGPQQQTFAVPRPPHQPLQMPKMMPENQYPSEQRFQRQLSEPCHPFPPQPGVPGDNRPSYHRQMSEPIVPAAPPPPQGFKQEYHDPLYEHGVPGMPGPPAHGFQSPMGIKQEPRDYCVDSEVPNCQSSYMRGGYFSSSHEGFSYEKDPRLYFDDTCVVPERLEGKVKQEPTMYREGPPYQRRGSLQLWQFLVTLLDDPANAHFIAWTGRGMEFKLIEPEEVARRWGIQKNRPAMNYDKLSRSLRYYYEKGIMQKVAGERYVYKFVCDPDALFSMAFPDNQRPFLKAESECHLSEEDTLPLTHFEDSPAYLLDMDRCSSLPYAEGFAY
In short: as §1

[12] = biological target: HSF1 (Homo sapiens, UniProt Q00613 1-529); conditions: protein: recombinant; tags: N-terminal GST; chain copies: 3; dsDNA, one strand shown
Chain of HSF1 (Q00613 whole entry): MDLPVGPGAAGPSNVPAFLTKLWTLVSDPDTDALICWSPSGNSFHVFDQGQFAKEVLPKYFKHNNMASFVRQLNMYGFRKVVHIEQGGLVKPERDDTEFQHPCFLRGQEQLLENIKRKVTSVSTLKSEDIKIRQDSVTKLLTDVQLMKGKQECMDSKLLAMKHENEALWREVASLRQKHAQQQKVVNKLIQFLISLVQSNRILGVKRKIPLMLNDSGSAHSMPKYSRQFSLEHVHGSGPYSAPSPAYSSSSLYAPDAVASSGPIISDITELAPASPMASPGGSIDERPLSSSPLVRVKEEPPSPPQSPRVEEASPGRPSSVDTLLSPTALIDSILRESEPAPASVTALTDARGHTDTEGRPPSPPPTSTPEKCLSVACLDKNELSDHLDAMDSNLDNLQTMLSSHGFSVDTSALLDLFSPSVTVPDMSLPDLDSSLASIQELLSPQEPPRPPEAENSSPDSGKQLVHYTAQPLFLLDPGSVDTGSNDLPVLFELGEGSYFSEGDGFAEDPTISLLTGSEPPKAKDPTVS
In short: as §1

[13] = biological target: T8, SPIC (Homo sapiens, UniProt Q8N5J4 1-248); conditions: protein: recombinant; tags: N-terminal GST; dsDNA, one strand shown
T8 sequence: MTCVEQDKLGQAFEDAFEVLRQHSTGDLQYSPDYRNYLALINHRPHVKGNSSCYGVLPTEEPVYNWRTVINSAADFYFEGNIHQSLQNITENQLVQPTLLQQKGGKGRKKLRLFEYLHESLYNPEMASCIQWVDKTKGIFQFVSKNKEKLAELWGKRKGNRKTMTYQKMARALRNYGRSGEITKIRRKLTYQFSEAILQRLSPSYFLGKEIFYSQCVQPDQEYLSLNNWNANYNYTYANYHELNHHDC
In short: as §1

[14] = biological target: ELF4 (Homo sapiens, UniProt Q99607 1-663); conditions: protein: recombinant; tags: N-terminal GST; dsDNA, one strand shown
Chain of ELF4 (Q99607 whole entry): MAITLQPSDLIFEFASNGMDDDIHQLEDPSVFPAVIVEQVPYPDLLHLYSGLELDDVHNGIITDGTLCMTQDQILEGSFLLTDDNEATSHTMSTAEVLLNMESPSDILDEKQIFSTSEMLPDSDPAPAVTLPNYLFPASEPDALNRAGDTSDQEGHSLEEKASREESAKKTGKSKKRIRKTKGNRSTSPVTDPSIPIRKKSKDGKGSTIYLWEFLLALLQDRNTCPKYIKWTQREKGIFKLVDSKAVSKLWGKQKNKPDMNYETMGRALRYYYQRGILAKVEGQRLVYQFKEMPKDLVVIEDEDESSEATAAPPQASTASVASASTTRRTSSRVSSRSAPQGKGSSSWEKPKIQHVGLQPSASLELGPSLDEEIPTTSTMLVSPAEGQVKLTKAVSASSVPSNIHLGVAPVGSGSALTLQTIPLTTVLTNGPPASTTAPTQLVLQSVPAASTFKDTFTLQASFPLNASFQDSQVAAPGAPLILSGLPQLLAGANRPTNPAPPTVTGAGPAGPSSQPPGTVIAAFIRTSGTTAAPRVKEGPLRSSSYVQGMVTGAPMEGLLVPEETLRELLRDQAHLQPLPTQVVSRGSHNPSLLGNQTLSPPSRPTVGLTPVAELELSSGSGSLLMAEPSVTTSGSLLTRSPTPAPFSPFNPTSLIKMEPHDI
In short: as §1

[15] = biological target: T9, ELK4 (Homo sapiens, UniProt P28324-2 1-405); conditions: protein: recombinant; tags: N-terminal GST; dsDNA, one strand shown
T9 sequence: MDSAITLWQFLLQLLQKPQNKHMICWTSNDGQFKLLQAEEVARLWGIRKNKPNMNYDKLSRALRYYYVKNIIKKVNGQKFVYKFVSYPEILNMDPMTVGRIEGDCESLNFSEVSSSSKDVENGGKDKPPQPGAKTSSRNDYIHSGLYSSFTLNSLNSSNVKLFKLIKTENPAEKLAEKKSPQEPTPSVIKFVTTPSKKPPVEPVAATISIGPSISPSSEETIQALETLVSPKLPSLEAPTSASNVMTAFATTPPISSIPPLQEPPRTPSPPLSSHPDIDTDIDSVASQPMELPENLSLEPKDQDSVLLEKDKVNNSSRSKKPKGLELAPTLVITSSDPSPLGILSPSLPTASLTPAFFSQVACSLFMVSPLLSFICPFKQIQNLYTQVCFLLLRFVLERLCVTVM
In short: as §1

[16] = biological target: T10, ETV2 (Homo sapiens, UniProt O00321 1-342); conditions: protein: recombinant; tags: N-terminal GST; dsDNA, one strand shown
T10 sequence: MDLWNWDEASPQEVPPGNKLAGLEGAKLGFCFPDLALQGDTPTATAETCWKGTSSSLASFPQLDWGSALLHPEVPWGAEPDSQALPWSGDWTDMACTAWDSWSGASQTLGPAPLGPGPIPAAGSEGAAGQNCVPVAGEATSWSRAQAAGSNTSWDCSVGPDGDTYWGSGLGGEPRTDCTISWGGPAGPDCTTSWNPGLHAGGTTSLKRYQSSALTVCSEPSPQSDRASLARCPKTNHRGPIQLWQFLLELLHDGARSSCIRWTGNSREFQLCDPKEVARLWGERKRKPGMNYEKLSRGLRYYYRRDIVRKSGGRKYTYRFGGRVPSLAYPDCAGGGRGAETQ
In short: as §1

[17] = biological target: T11, ELF3 (Homo sapiens, UniProt P78545 1-371); conditions: protein: recombinant; tags: N-terminal GST; dsDNA, one strand shown
T11 sequence: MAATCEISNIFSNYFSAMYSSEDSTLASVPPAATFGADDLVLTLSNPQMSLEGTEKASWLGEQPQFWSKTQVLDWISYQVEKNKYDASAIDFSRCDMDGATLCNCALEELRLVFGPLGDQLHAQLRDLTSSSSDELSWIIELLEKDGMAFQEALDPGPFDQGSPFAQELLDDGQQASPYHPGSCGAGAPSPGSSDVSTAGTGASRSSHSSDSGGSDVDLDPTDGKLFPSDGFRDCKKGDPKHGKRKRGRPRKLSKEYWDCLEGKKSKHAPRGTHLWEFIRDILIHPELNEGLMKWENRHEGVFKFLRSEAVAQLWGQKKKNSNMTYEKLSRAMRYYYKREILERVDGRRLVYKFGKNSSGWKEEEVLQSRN
In short: as §1

[18] = biological target: ETV1 (Homo sapiens, UniProt P50549 1-477); conditions: protein: recombinant; tags: N-terminal GST; dsDNA, one strand shown
Chain of ETV1 (P50549 whole entry): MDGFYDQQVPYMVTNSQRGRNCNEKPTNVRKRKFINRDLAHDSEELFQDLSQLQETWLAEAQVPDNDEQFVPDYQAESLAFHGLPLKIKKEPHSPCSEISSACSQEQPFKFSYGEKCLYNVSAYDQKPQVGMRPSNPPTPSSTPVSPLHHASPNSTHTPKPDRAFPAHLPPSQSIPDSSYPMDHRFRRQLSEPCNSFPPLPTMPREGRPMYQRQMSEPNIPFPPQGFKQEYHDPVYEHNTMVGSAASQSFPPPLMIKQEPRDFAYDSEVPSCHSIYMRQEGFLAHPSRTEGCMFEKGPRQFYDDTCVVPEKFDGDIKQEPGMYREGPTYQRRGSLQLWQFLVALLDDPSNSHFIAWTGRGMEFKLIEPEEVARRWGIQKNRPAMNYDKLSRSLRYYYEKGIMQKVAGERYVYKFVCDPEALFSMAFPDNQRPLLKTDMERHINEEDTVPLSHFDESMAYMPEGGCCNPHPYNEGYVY
In short: as §1

ATGTGC
binding signal [1]: 1.05 fold enrichment (6-mer frequency, TF over GST control)
binding signal [2]: 1.1 fold enrichment (6-mer frequency, TF over GST control)
binding signal [3]: 1.1 fold enrichment (6-mer frequency, TF over GST control)
binding signal [4]: 1.14 fold enrichment (6-mer frequency, TF over GST control)
binding signal [5]: 1.19 fold enrichment (6-mer frequency, TF over GST control)
binding signal [6]: 1.05 fold enrichment (6-mer frequency, TF over GST control)
binding signal [7]: 1.06 fold enrichment (6-mer frequency, TF over GST control)
binding signal [8]: 1.15 fold enrichment (6-mer frequency, TF over GST control)
binding signal [9]: 1.09 fold enrichment (6-mer frequency, TF over GST control)
binding signal [10]: 1.16 fold enrichment (6-mer frequency, TF over GST control)
binding signal [11]: 1.16 fold enrichment (6-mer frequency, TF over GST control)
binding signal [12]: 1.02 fold enrichment (6-mer frequency, TF over GST control)
binding signal [13]: 1.17 fold enrichment (6-mer frequency, TF over GST control)
binding signal [14]: 1.17 fold enrichment (6-mer frequency, TF over GST control)
binding signal [15]: 1.21 fold enrichment (6-mer frequency, TF over GST control)
binding signal [16]: 1.11 fold enrichment (6-mer frequency, TF over GST control)
binding signal [17]: 1.1 fold enrichment (6-mer frequency, TF over GST control)
binding signal [18]: 1.05 fold enrichment (6-mer frequency, TF over GST control)
